Bioassay records as filed in PubChem.
The list is not random: actives were taken first. Their share in the collection is about 3.7%.
HTT prom inh: Primary qHTS for Identification of Small Molecule Inhibitors of Huntingtin Promoter Activity; HEK293 HTT promoter firefly luciferase reporter, 24 h; Potency, µM (series often up to 57.5 µM), without a hit: at the highest dose activity change, negative = inhibition, hits mostly inhibitors; 48,000 compounds, 0.93% hits; AID 1508623, 2021; further: potency means the concentration at half of the fitted maximal effect; nearly all actives have a fitted effect of over 50% in size
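Firefly luciferase readout (Dual-Glo, 10 min RT) after 24 h, 37 °C compound exposure (final up to 57.5 uM) of HEK293 reporter cells cultured 24 h beforehand; PTC124 at 50 uM final as control inhibitor; activity scaled vehicle 0%, zero RLU -100%.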
DRV1 agonist: qHTS for Agonists of Human Resolvin D1 Receptor DRV1. activation, % at 76.9 µM. CHO-K1 GPR32 beta-arrestin PathHunter luminescence, 90 min; zero percent set by DMSO-only wells. AID 1346428, 2018. 48,000 compounds, 2.5% hits. Probable G-protein coupled receptor 32 (Homo sapiens), O75388;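 active means activation of at least 60% and not above a set upper limit, about 1 call in 100 departs from these limits; inconclusive means activation of 40% to 60%, or above that upper limit; inactive means activation under 40%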; further: 0% is about no effect
Target sequence (O75388 whole entry, looked up): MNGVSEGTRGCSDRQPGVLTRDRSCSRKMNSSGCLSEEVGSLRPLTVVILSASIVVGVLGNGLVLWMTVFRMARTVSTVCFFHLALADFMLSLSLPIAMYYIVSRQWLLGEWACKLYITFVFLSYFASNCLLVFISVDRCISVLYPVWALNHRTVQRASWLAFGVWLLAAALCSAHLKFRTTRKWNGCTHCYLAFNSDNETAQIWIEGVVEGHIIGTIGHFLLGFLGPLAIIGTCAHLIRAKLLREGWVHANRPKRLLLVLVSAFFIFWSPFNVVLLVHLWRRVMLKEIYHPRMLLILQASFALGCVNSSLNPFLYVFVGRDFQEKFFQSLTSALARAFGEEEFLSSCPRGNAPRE
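CHO-K1 cells stably expressing ProLink-tagged GPR32 and Enzyme Activator-tagged beta-arrestin were seeded at 2,500 cells/well overnight, exposed to compounds for 90 min at 37 °C, then read by beta-Gal complementation chemiluminescence after 1 h detection reagent.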
HTT-AS promoter: Primary qHTS for Identification of Small Molecule Activators of Huntingtin-Antisense Promoter Activity | HEK293 HTT-AS promoter firefly luciferase reporter, 24 h; response scale: percent change from vehicle, -100% = no light | Potency, µM (top dose mostly 57.5 µM), for the others: at the highest dose activity change, positive = activation, most hits filed as activators | 48,000 compounds, 0.24% hits | AID 1508624, 2021; further: potency means the concentration at half of the fitted maximal effect; nearly all actives have a fitted effect of over 55% in size
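HEK293 cells carrying firefly luciferase reporters were seeded at 2,500 per well in Opti-MEM and cultured for 24 h. They were then treated with compounds at up to 57.5 uM final for 24 h at 37 degrees C before Dual-Glo luminescence readout.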
* marks the source's active call; other numbers are inactive results; ? = inconclusive; . = no result given; [ ] = dose if it differs, or a comment. Unless noted, the call rests on the fitted dose curve; in most records, active means well fitted curve in the direction sought with a large enough effect; inconclusive means small, poorly fitted or top-dose-only effect, or another doubt; inactive means no such curve, though single readings can be large; an effect the other way counts as inactive or inconclusive.

SMILES | HTT prom inh | DRV1 agonist | HTT-AS promoter
CCOC(=O)c1ccc(NC(=O)c2cnc(N3CCCC3)nc2C)cc1 | -21% | 96* | -9%
Cc1ccc(-n2ncc3c(NCCO)ncnc32)cc1Cl | 62% | 48 | ?
CCNC(=O)CCCC=CC[C@@H]1[C@H](C=CC(O)CCc2ccccc2)[C@@H](O)C[C@@H]1O (some centres not stated) | -7% | . | -7%
CCOc1ccccc1CC1C(=O)Nc2ccc(Br)cc21 (configuration not stated) | 18µM* | 73* | -61%
CC(=O)c1c(C)oc2ccc(N(C(=O)Oc3ccccc3)S(=O)(=O)c3ccc(Br)cc3)cc12 | . | -14 | .
COc1cccc(CNCCSc2nnnn2C)c1OCc1ccc(Cl)cc1Cl | ? | ? | -30%
CCN(c1ccc(OC)cc1)S(=O)(=O)c1ccc2[nH]c3c(c2c1)CCCCC3 | ? | 11 | -55%
CCOC(=O)c1c(C)[nH]c(C)c1S(=O)(=O)N1CCN(c2ccc(Cl)cc2)CC1 | ? | 68* | -22%
O=C(CCNS(=O)(=O)c1ccc2c(c1)CCN2C(=O)C1CC1)Nc1ccc(F)cc1F | ? | 85* | -27%
COc1cc(Cl)c(NS(=O)(=O)c2ccc(-c3coc(C)n3)cc2)c(OC)c1 | ? | 83* | -53%
CC(=O)SC1CC2=CC(=O)CC[C@]2(C)C2CC[C@@]3(C)C(CC[C@@]34CCC(=O)O4)C12 (some centres not stated) | . | -16 | .
Cc1ccccc1Nc1nn2c(=O)c3ccc(C(=O)NCc4cccs4)cc3nc2s1 | -32% | -7 | -21%
C=C1C[C@@]2(O)O[C@@]3(C[C@H]2C(C)C)[C@H](C)CC[C@H]13 | -2% | . | -6%
NC(=O)c1ncn([C@@H]2O[C@H](CO)[C@@H](O)[C@@H]2O)c1O | -7% | . | -34%
Cc1cc(C=c2sc3nc4ccccc4n3c2=O)c(C)n1-c1ccccc1 | ? | . | -83%
CCN(c1ccccc1)S(=O)(=O)c1ccc2[nH]cc(C(=O)NC3CCCCC3)c(=O)c2c1 | ? | 29 | -39%
COc1ccc(CCNc2ncnc3onc(C)c23)c(OC)c1 | 1.3µM* | 75* | -84%
COc1ccc(C(=O)Nc2cccc(OCc3cc(=O)n4c5c(sc4n3)CCCC5)c2)cc1OC | 2% | 63* | 12%
CSc1ccc(CCNc2ncnc3onc(-c4ccc(Cl)cc4)c23)cc1 | 18µM* | -11 | -53%
Cc1cc(Nc2cccc(O)c2)c2cccc(Br)c2n1 | 4% | 119* | -5%
Cc1ccc2ccc3cc(C(=O)N4CCN(c5ccccc5F)CC4)nc3c2[nH]1 | -27% | -1 | -19%
Cn1cncc1[C@@](N)(c1ccc(Cl)cc1)c1ccc2c(c1)c(-c1cccc(Cl)c1)cc(=O)n2C | -29% | . | -36%
Cc1ccc(Cl)cc1-n1ncc2c(NC3CCCCCC3)ncnc21 | ? | ? | -32%
Cn1cc[nH]c1=S | 12% | 65* | -1%
CCCC(=O)Nc1ccc(O)c(C(C)=O)c1 | 1% | 10 | -3%
SMILES | HTT prom inh | DRV1 agonist | HTT-AS promoter
O=C1c2ccccc2CCc2ccccc21 | 7% | 11 | 13%
CCOc1ccccc1NC(=O)c1c(NC(=O)c2ccccc2)sc2c1CCCC2 | -26% | 66* | -15%
COc1ccc(NC(=O)C(=O)Nc2ccc3nc4n(c(=O)c3c2)CCCCC4)c(OC)c1 | 15% | -8 | -10%
O=C(NCC1(c2ccccc2)CCCC1)C(=O)Nc1cccc(C(F)(F)F)c1 | -4% | -1 | 2%
COc1ccc(NC(=O)Cn2c(=O)oc3cc(S(=O)(=O)NC4CCCC4)ccc32)cc1OC | ? | -3 | -24%
COCCNc1ccc(-c2nc(-c3ccco3)no2)cc1[N+](=O)[O-] | 40% | -10 | ?
Cn1nnnc1SCCCNCc1ccccc1OCc1ccccc1Cl | 14µM* | 25 | -50%
CCOc1ccc2c(c1)c(=O)c(C(=O)c1ccccc1)cn2Cc1ccccc1F | -21% | 11 | -14%
CC(=O)NC(C)c1ccc(Oc2ccc(OC(C)C)cc2)cc1 (configuration not stated) | 11% | . | 0%
Cc1ccc(S(=O)(=O)NCCc2csc3nc(-c4ccccc4F)nn23)cc1C | -36% | 105* | -24%
CC1=C(c2ccc(C(C)C)cc2)S(=O)(=O)N=C1N1CCC(C(=O)Nc2ccc(C)cc2)CC1 | -27% | ? | -30%
N#CNC(=NCCCCCCOc1ccc(Cl)cc1)Nc1ccncc1 | ? | . | -44%
COc1ccc(NS(=O)(=O)c2ccc(NS(=O)(=O)c3ccc4c(c3)OCCO4)cc2)cc1 | -29% | 68* | -29%
Cc1cc(C)c(-c2csc(-c3cc4ccccc4oc3=O)n2)cc1C | -9%[11.5 µM] | -4 | 1%
CNC(=O)c1c[nH]c2ccc(S(=O)(=O)Nc3cccc(Cl)c3C)cc2c1=O | -21% | -4 | -50%
CC(C)NC[C@@H](C(=O)N1CCN(c2ncnc3c2[C@H](C)C[C@H]3O)CC1)c1ccc(Cl)cc1 | ? | . | -40%
O=C(NCCCN1CCN(c2ccc(F)cc2)CC1)c1cc2c(Cl)nc3ccccc3c2s1 | 4% | -12 | -10%
CN[C@H](CC(C)C)C(=O)N[C@H]1C(=O)N[C@@H](CC(N)=O)C(=O)N[C@@H]2C(=O)N[C@H]3C(=O)N[C@H](C(=O)N[C@H](C(=O)O)c4cc(O)cc(O)c4-c4cc3ccc4O)[C@H](O)c3ccc(c(Cl)c3)Oc3cc2cc(c3O[C@@H]2O[C@H](CO)[C@@H](O)[C@H](O)[C@@H]2O[C@H]2C[C@](C)(N)[C@H](O)[C@H](C)O2)Oc2ccc(cc2Cl)[C@H]1O | -4% | -7 | 4%
CC1(C)[C@H]2CC[C@]3(C)[C@@H](C(=O)C=C4[C@@H]5C[C@@](C)(C(=O)O)CC[C@]5(C)CC[C@]43C)[C@@]2(C)CC[C@@H]1O | -3% | . | -7%
CCOC(=O)CC(NC(=O)Cn1nnc(-c2ccc(Cl)cc2)n1)c1ccc(OC)cc1 (configuration not stated) | ? | 2 | -32%
CCOc1ccc(C(=O)NCCc2sc(-c3cccc(F)c3)nc2C)cc1OCC | -33% | -1 | -23%
Oc1ccc(C2=Cc3ccc(O)cc3OC2)cc1 | ? | . | 9%
CCOC(=O)c1c(C)[nH]c(C)c1S(=O)(=O)N(C)CC(=O)NCc1cccc(Br)c1 | -41% | 101* | -16%
CCn1c(=O)cc(OCC(=O)Nc2cc(OC)c(OC)c(OC)c2)c2ccccc21 | 9% | 90* | -14%
O=C(CCC1N=C2c3ccccc3N=C(SCc3cccc(F)c3)N2C1=O)NCc1cccs1 (configuration not stated) | -22% | -22 | -22%
